Results as given in PMC5540273 (PLoS ONE, 2017).

How the values were obtained:
Conditions in all cases: concentration: 1 μM, replicates: in singlicate; n = 1
[1] = system: T1, VEGFR2
T1 construct: gene KDR

[2] = system: T2, VPS34
T2 construct: gene PIK3C3

[3] = system: VRK2
[4] = system: WEE1
[5] = system: WEE2
[6] = system: WNK1
[7] = system: WNK2
[8] = system: WNK3
[9] = system: WNK4
[10] = system: T3, YANK1
T3 construct: gene STK32A
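Note: KINOMEscan kinase panel screen.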

SMILES | %Inh [1] [%] | %Inh [2] [%] | %Inh [3] [%] | %Inh [4] [%] | %Inh [5] [%] | %Inh [6] [%] | %Inh [7] [%] | %Inh [8] [%] | %Inh [9] [%] | %Inh [10] [%]
O=c1cc(N2CCOCC2)nc2n(Cc3ccccc3F)ccn12 [GSK2297428] | 0 | 94 | 0 | 0 | 0 | 0 | 0 | 19 | 0 | 0
Cc1nccc(-c2c(-c3ccc(F)cc3)ncn2CCCN2CCOCC2)n1.Cl [SB-282975] | 0 | 0 | 0 | 9 | 16 | 12 | 6 | 2 | 0 | 0
O=C(Nc1n[nH]c2nc(-c3ccco3)c(Br)cc12)C1CCN(Cc2ccccc2)C1.O=C(O)[C@H](O)[C@@H](O)C(=O)O (stereo not drawn) [SB-742034] | 7 | 0 | 0 | 0 | 8 | 0 | 0 | 0 | 2 | 0
Cc1ccccc1Cn1ccn2c(=O)cc(N3CCOCC3)nc12 [GSK2269905] | 0 | 88 | 0 | 0 | 0 | 10 | 0 | 8 | 0 | 8
COC(=O)C(NC(=O)NC1CCN(c2ccnc(Nc3ccc(F)cc3)n2)C1)c1ccccc1 (stereo not drawn) [GSK1379712] | 14 | 0 | 24 | 9 | 0 | 22 | 28 | 36 | 25 | 0
CNCc1ccc2nc(NC(=O)c3ccc(C(C)(C)C)cc3)cn2c1 | 6 | 2 | 74 | 0 | 0 | 0 | 0 | 30 | 13 | 2
COC(=O)c1cccc(NC(=O)NC2CCN(c3ccnc(Nc4ccc(OC)cc4)n3)C2)c1 (stereo not drawn) [GSK1379746] | 0 | 0 | 0 | 7 | 0 | 11 | 4 | 51 | 46 | 0
COc1ccc(CSc2nnc(-c3ccc4nccn4c3)o2)cc1C(F)(F)F | 10 | 7 | 7 | 9 | 0 | 0 | 0 | 0 | 2 | 20
COc1ccc(Nc2nccc(-c3ccc(NC(=O)c4cc5cc(F)ccc5[nH]4)cc3)n2)cc1 [GSK1229496] | 0 | 2 | 0 | 7 | 0 | 0 | 14 | 18 | 51 | 0
CC(=O)c1cccc(NC(=O)NC2CCN(c3ccnc(Nc4ccc(F)cc4)n3)C2)c1 (stereo not drawn) [GSK1379710] | 8 | 10 | 19 | 19 | 10 | 10 | 0 | 49 | 22 | 12
COc1ccc(Nc2nccc(N3CCC(NC(=O)C(C)c4ccc(Cl)cc4)C3)n2)cc1 (stereo not drawn) [GSK1379735] | 0 | 15 | 0 | 16 | 0 | 6 | 31 | 8 | 0 | 69
CCn1c(-c2c(N)noc2C)nc2cnccc21 [SB-737856] | 0 | 0 | 0 | 18 | 11 | 20 | 0 | 17 | 78 | 9
Nc1ncnc2occ(-c3ccc4c(c3)CCN4C(=O)Cc3cc(F)ccc3F)c12 [GSK2645446] | 0 | 0 | 0 | 0 | 13 | 1 | 14 | 38 | 60 | 0
CNc1cc(-c2ccc3c(N)n[nH]c3c2)nc(N)n1 [GSK2224810] | 25 | 0 | 0 | 1 | 5 | 0 | 0 | 19 | 88 | 36
CCCCc1nn2ncccc2c1-c1ccnc(NC2CC2)n1 [GW684374] | 0 | 0 | 4 | 34 | 0 | 3 | 15 | 26 | 14 | 6
COC(=O)c1cccc(NC(=O)NC2CCN(c3ccnc(Nc4ccc(F)cc4)n3)C2)c1 (stereo not drawn) [GSK1379725] | 0 | 0 | 0 | 16 | 5 | 0 | 18 | 27 | 0 | 0
O=C(Nc1n[nH]c2cc(-c3ccsc3)ccc12)C1CC1 [SB-732932] | 13 | 27 | 0 | 0 | 13 | 18 | 34 | 18 | 9 | 0
Nc1nccc(-c2c(-c3ccc(F)cc3)ncn2C2CCN(Cc3ccccc3)CC2)n1 [SB-219980] | 1 | 0 | 0 | 0 | 0 | 7 | 12 | 0 | 0 | 28

SMILES | %Inh [1] [%] | %Inh [2] [%] | %Inh [3] [%] | %Inh [4] [%] | %Inh [5] [%] | %Inh [6] [%] | %Inh [7] [%] | %Inh [8] [%] | %Inh [9] [%] | %Inh [10] [%]
CS(=O)(=O)CCNCc1nc(-c2ccc3ncnc(Nc4ccc5c(cnn5Cc5ccccc5)c4)c3c2)cs1.Cl.Cl [GW569716] | 0 | 0 | 16 | 0 | 5 | 5 | 3 | 0 | 62 | 3
Cc1ccccc1-c1cc(-c2c[nH]nc2-c2ccccn2)ccn1 [GW680061] | 0 | 0 | 0 | 8 | 0 | 14 | 14 | 24 | 31 | 0
COc1ccc(CSc2nnc(-c3ccc4c(c3)CCO4)o2)cc1 | 0 | 15 | 0 | 0 | 14 | 0 | 0 | 0 | 0 | 0
Cc1c(Cn2c(C)c(C)n3c(=O)cc(N4CCOCC4)nc23)cccc1C(F)(F)F [GSK2328680] | 0 | 20 | 0 | 9 | 14 | 0 | 0 | 0 | 0 | 6
CC(=O)c1c(C)c2cnc(Nc3ccc(N4CCNCC4)cn3)nc2n(C2CCCC2)c1=O | 6 | 0 | 0 | 0 | 0 | 0 | 0 | 0 | 0 | 16
COc1ccc(-c2coc3ccc(-c4nnc(C)o4)cc23)cc1 | 0 | 0 | 0 | 0 | 4 | 0 | 32 | 0 | 0 | 0
NS(=O)(=O)c1cccc(N/C=C2\C(=O)Nc3ccc(S(=O)(=O)Cc4c(Cl)cccc4Cl)cc32)c1 [GSK398099] | 0 | 0 | 0 | 10 | 20 | 20 | 8 | 0 | 0 | 1
FC(F)(F)c1ccccc1-c1cc(-c2c[nH]nc2-c2ccccn2)ccn1 [GW679396] | 1 | 0 | 0 | 4 | 5 | 0 | 0 | 13 | 11 | 3
Cc1ccc(NC(=O)Nc2ccccc2)cc1-c1ccc(C(=O)Nc2ccncc2)cc1 [GSK1398471] | 0 | 0 | 0 | 26 | 0 | 0 | 36 | 0 | 0 | 9
COc1cccc(CNC(=O)NC2CCN(c3ccnc(Nc4ccc(F)cc4)n3)C2)c1 (stereo not drawn) [GSK1379723] | 1 | 0 | 0 | 3 | 12 | 6 | 13 | 5 | 7 | 0
COC(=O)C(Cc1ccccc1)NC(=O)NC1CCN(c2ccnc(Nc3ccc(F)cc3)n2)C1 (stereo not drawn) [GSK1379714] | 7 | 3 | 38 | 0 | 13 | 3 | 46 | 38 | 45 | 0
CCn1c(-c2ccccc2)nc2cnccc21 [SB-733416] | 0 | 0 | 34 | 8 | 2 | 17 | 0 | 26 | 19 | 0
COc1ccc(CSc2nnc(-c3ccc4ncsc4c3)o2)cc1C(F)(F)F | 0 | 0 | 0 | 0 | 0 | 0 | 8 | 0 | 0 | 0
COc1ccc(Nc2nccc(N3CCC(NC(=O)c4cc5ccccc5s4)C3)n2)cc1 (stereo not drawn) [GSK1379738] | 0 | 0 | 0 | 10 | 0 | 14 | 11 | 34 | 24 | 0
COc1nccc(-c2c(-c3ccc(F)cc3)ncn2CCCN2CCOCC2)n1 [SB-282852] | 1 | 21 | 77 | 0 | 52 | 11 | 14 | 0 | 0 | 0
O=C1NC(=O)C(c2ccc(Cl)cc2)=C1Nc1cccc(Cl)c1 [SB-317651] | 0 | 90.2 | 90.5 | 0 | 29 | 0 | 27 | 0 | 0 | 0
Cc1cnc(N)c(/C=C/c2cncc(C(=O)NCCc3ccc(Cl)cc3Cl)c2)c1.Cl [GSK190937] | 0 | 0 | 26 | 5 | 0 | 3 | 4 | 30 | 4 | 0
CS(=O)(=O)Cc1ccc(Nc2nccc(-c3c(-c4cccc(NC(=O)C5CCCCC5)c4)nn4ncccc34)n2)cc1 [GSK350559] | 29 | 0 | 49 | 0 | 0 | 0 | 14 | 0 | 44 | 26
